Source: the supplement of paper PMC4466140

Experiments:
Assay in all cases: SPOT peptide array binding signal intensity (averaged, normalized) (arbitrary units (background-subtracted, floor 0; scale differs between SH3 domains)); higher = stronger binding of the SH3 domain to the peptide
CaNbp2 = molecular target: CaNbp2
In short: (§1)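 Spot intensities were captured after detection with anti-GST antibody, an HRP-linked anti-mouse secondary and luminol, and quantified with Genespotter. The probes were GST-fused SH3 domains from four yeast species, produced in E. coli BL21(DE3), purified on glutathione Sepharose and incubated at 10 μg/ml overnight at 4°C on cellulose-bound synthetic 15-mer peptides with cysteines replaced by serines. Binding signal is the normalized, background-subtracted spot intensity averaged over replicates, and its arbitrary units differ between domains.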

CaRvs167 = molecular target: CaRvs167
In short: as §1

CaRvs167-3 = molecular target: CaRvs167-3
In short: as §1

CaSho1 = molecular target: CaSho1
In short: as §1

CaSla1-D1-D2 = molecular target: CaSla1-D1-D2
In short: as §1

CaSla1-D3 = molecular target: CaSla1-D3
In short: as §1

ScAbp1 = molecular target: ScAbp1
In short: as §1

ScBbc1 = molecular target: ScBbc1
In short: as §1

ScBem1-D1 = molecular target: ScBem1-D1
In short: as §1

ScBzz1-D1 = molecular target: ScBzz1-D1
In short: as §1

ScBzz1-D2 = molecular target: ScBzz1-D2
In short: as §1

ScCyk3 = molecular target: ScCyk3
In short: as §1

ScFus1 = molecular target: ScFus1
In short: as §1

ScHof1 = molecular target: ScHof1
In short: as §1

ScHse1 = molecular target: ScHse1
In short: as §1

ScLsb1 = molecular target: ScLsb1
In short: as §1

ScLsb2 = molecular target: ScLsb2
In short: as §1

ScLsb3 = molecular target: ScLsb3
In short: as §1

ScLsb4 = molecular target: ScLsb4
In short: as §1

ScMyo3 = molecular target: ScMyo3
In short: as §1

ScMyo5 = molecular target: ScMyo5
In short: as §1

ScNbp2 = molecular target: ScNbp2
In short: as §1

ScPex13 = molecular target: ScPex13
In short: as §1

ScRvs167 = molecular target: ScRvs167
In short: as §1

ScSho1 = molecular target: ScSho1
In short: as §1

ScSla1-D1-D2 = molecular target: ScSla1-D1-D2
In short: as §1

ScSla1-D3 = molecular target: ScSla1-D3
In short: as §1

SpAbp1-D1 = molecular target: SpAbp1-D1
In short: as §1

SpBbc1 = molecular target: SpBbc1
In short: as §1

SpBzz1-D1 = molecular target: SpBzz1-D1
In short: as §1

SpBzz1-D2 = molecular target: SpBzz1-D2
In short: as §1

SpCyk3 = molecular target: SpCyk3
In short: as §1

SpHof1 = molecular target: SpHof1
In short: as §1

SpHof1-2 = molecular target: SpHof1-2
In short: as §1

SpHof1-3 = molecular target: SpHof1-3
In short: as §1

SpHse1 = molecular target: SpHse1
In short: as §1

SpLsb1 = molecular target: SpLsb1
In short: as §1

SpLsb4 = molecular target: SpLsb4
In short: as §1

SpMyo1 = molecular target: SpMyo1
In short: as §1

SpNbp2 = molecular target: SpNbp2
In short: as §1

SpPex13 = molecular target: SpPex13
In short: as §1

SpRvs167 = molecular target: SpRvs167
In short: as §1

SpSla1-D1-D2 = molecular target: SpSla1-D1-D2
In short: as §1

SpSla1-D3 = molecular target: SpSla1-D3
In short: as §1

AgAbp1 = molecular target: AgAbp1
In short: as §1

AgBbc1 = molecular target: AgBbc1
In short: as §1

AgBem1-D1 = molecular target: AgBem1-D1
In short: as §1

AgBzz1-D1 = molecular target: AgBzz1-D1
In short: as §1

AgBzz1-D2 = molecular target: AgBzz1-D2
In short: as §1

AgCyk3 = molecular target: AgCyk3
In short: as §1

AgFus1 = molecular target: AgFus1
In short: as §1

AgHof1 = molecular target: AgHof1
In short: as §1

AgHse1 = molecular target: AgHse1
In short: as §1

AgLsb1 = molecular target: AgLsb1
In short: as §1

AgLsb4 = molecular target: AgLsb4
In short: as §1

AgMyo5 = molecular target: AgMyo5
In short: as §1

AgNbp2 = molecular target: AgNbp2
In short: as §1

AgRvs167 = molecular target: AgRvs167
In short: as §1

AgSho1 = molecular target: AgSho1
In short: as §1

AgSla1-D1-D2 = molecular target: AgSla1-D1-D2
In short: as §1

AgSla1-D3 = molecular target: AgSla1-D3
In short: as §1

CaAbp1-D1 = molecular target: CaAbp1-D1
In short: as §1

CaAbp1-D2 = molecular target: CaAbp1-D2
In short: as §1

CaBbc1 = molecular target: CaBbc1
In short: as §1

CaBem1-D1 = molecular target: CaBem1-D1
In short: as §1

CaBzz1-D1 = molecular target: CaBzz1-D1
In short: as §1

CaBzz1-D2 = molecular target: CaBzz1-D2
In short: as §1

CaCyk3 = molecular target: CaCyk3
In short: as §1

CaFus1 = molecular target: CaFus1
In short: as §1

CaHof1 = molecular target: CaHof1
In short: as §1

CaHse1 = molecular target: CaHse1
In short: as §1

CaLsb1 = molecular target: CaLsb1
In short: as §1

CaLsb4 = molecular target: CaLsb4
In short: as §1

CaMyo5 = molecular target: CaMyo5
In short: as §1

VNFRRIPTGPDSPPT
SPOT peptide array binding signal intensity (CaNbp2): 113 | SPOT peptide array binding signal intensity (CaRvs167): 1.33 | SPOT peptide array binding signal intensity (CaRvs167-3): 115 | SPOT peptide array binding signal intensity (CaSho1): 94.5 | SPOT peptide array binding signal intensity (CaSla1-D1-D2): ≤ 0 | SPOT peptide array binding signal intensity (CaSla1-D3): ≤ 0 | SPOT peptide array binding signal intensity (ScAbp1): 4 | SPOT peptide array binding signal intensity (ScBbc1): 2 | SPOT peptide array binding signal intensity (ScBem1-D1): ≤ 0 | SPOT peptide array binding signal intensity (ScBzz1-D1): 6 | SPOT peptide array binding signal intensity (ScBzz1-D2): 8.5 | SPOT peptide array binding signal intensity (ScCyk3): 1.5 | SPOT peptide array binding signal intensity (ScFus1): 30 | SPOT peptide array binding signal intensity (ScHof1): 0.5 | SPOT peptide array binding signal intensity (ScHse1): 278 | SPOT peptide array binding signal intensity (ScLsb1): ≤ 0 | SPOT peptide array binding signal intensity (ScLsb2): ≤ 0 | SPOT peptide array binding signal intensity (ScLsb3): 79 | SPOT peptide array binding signal intensity (ScLsb4): 11 | SPOT peptide array binding signal intensity (ScMyo3): ≤ 0 | SPOT peptide array binding signal intensity (ScMyo5): ≤ 0 | SPOT peptide array binding signal intensity (ScNbp2): 35.5 | SPOT peptide array binding signal intensity (ScPex13): 22.8 | SPOT peptide array binding signal intensity (ScRvs167): 0.167 | SPOT peptide array binding signal intensity (ScSho1): 96.5 | SPOT peptide array binding signal intensity (ScSla1-D1-D2): ≤ 0 | SPOT peptide array binding signal intensity (ScSla1-D3): 2.5 | SPOT peptide array binding signal intensity (SpAbp1-D1): ≤ 0 | SPOT peptide array binding signal intensity (SpBbc1): ≤ 0 | SPOT peptide array binding signal intensity (SpBzz1-D1): 50 | SPOT peptide array binding signal intensity (SpBzz1-D2): 0.25 | SPOT peptide array binding signal intensity (SpCyk3): ≤ 0 | SPOT peptide array binding signal intensity (SpHof1): 178 | SPOT peptide array binding signal intensity (SpHof1-2): 6 | SPOT peptide array binding signal intensity (SpHof1-3): 0.75 | SPOT peptide array binding signal intensity (SpHse1): 192 | SPOT peptide array binding signal intensity (SpLsb1): ≤ 0 | SPOT peptide array binding signal intensity (SpLsb4): 27.5 | SPOT peptide array binding signal intensity (SpMyo1): 2.5 | SPOT peptide array binding signal intensity (SpNbp2): 14.5 | SPOT peptide array binding signal intensity (SpPex13): ≤ 0 | SPOT peptide array binding signal intensity (SpRvs167): 10.7 | SPOT peptide array binding signal intensity (SpSla1-D1-D2): ≤ 0 | SPOT peptide array binding signal intensity (SpSla1-D3): ≤ 0

GTIARPLFLVVLFFI
SPOT peptide array binding signal intensity (AgAbp1): ≤ 0 | SPOT peptide array binding signal intensity (AgBbc1): 1.25 | SPOT peptide array binding signal intensity (AgBem1-D1): 33 | SPOT peptide array binding signal intensity (AgBzz1-D1): 18 | SPOT peptide array binding signal intensity (AgBzz1-D2): 13.5 | SPOT peptide array binding signal intensity (AgCyk3): 8 | SPOT peptide array binding signal intensity (AgFus1): 1900 | SPOT peptide array binding signal intensity (AgHof1): 0.75 | SPOT peptide array binding signal intensity (AgHse1): 428 | SPOT peptide array binding signal intensity (AgLsb1): ≤ 0 | SPOT peptide array binding signal intensity (AgLsb4): 580 | SPOT peptide array binding signal intensity (AgMyo5): 0.5 | SPOT peptide array binding signal intensity (AgNbp2): 57 | SPOT peptide array binding signal intensity (AgRvs167): 1.33 | SPOT peptide array binding signal intensity (AgSho1): 338 | SPOT peptide array binding signal intensity (AgSla1-D1-D2): ≤ 0 | SPOT peptide array binding signal intensity (AgSla1-D3): 1.75 | SPOT peptide array binding signal intensity (CaAbp1-D1): 56.5 | SPOT peptide array binding signal intensity (CaAbp1-D2): 28.5 | SPOT peptide array binding signal intensity (CaBbc1): 2 | SPOT peptide array binding signal intensity (CaBem1-D1): 15.5 | SPOT peptide array binding signal intensity (CaBzz1-D1): 88 | SPOT peptide array binding signal intensity (CaBzz1-D2): 23.5 | SPOT peptide array binding signal intensity (CaCyk3): 10 | SPOT peptide array binding signal intensity (CaFus1): 3640 | SPOT peptide array binding signal intensity (CaHof1): 16.5 | SPOT peptide array binding signal intensity (CaHse1): 126 | SPOT peptide array binding signal intensity (CaLsb1): 1.25 | SPOT peptide array binding signal intensity (CaLsb4): ≤ 0 | SPOT peptide array binding signal intensity (CaMyo5): 4.5 | SPOT peptide array binding signal intensity (CaNbp2): 600 | SPOT peptide array binding signal intensity (CaRvs167): 49 | SPOT peptide array binding signal intensity (CaRvs167-3): 17 | SPOT peptide array binding signal intensity (CaSho1): 730 | SPOT peptide array binding signal intensity (CaSla1-D1-D2): ≤ 0 | SPOT peptide array binding signal intensity (CaSla1-D3): 5.75 | SPOT peptide array binding signal intensity (ScAbp1): 3 | SPOT peptide array binding signal intensity (ScBbc1): ≤ 0 | SPOT peptide array binding signal intensity (ScBem1-D1): 1 | SPOT peptide array binding signal intensity (ScBzz1-D1): 40 | SPOT peptide array binding signal intensity (ScBzz1-D2): 37.5 | SPOT peptide array binding signal intensity (ScCyk3): 50 | SPOT peptide array binding signal intensity (ScFus1): 2030 | SPOT peptide array binding signal intensity (ScHof1): ≤ 0 | SPOT peptide array binding signal intensity (ScHse1): 472 | SPOT peptide array binding signal intensity (ScLsb1): ≤ 0 | SPOT peptide array binding signal intensity (ScLsb2): ≤ 0 | SPOT peptide array binding signal intensity (ScLsb3): ≤ 0 | SPOT peptide array binding signal intensity (ScLsb4): ≤ 0 | SPOT peptide array binding signal intensity (ScMyo3): ≤ 0 | SPOT peptide array binding signal intensity (ScMyo5): 1 | SPOT peptide array binding signal intensity (ScNbp2): 78.5 | SPOT peptide array binding signal intensity (ScPex13): ≤ 0 | SPOT peptide array binding signal intensity (ScRvs167): 1.67 | SPOT peptide array binding signal intensity (ScSho1): 1050 | SPOT peptide array binding signal intensity (ScSla1-D1-D2): ≤ 0 | SPOT peptide array binding signal intensity (ScSla1-D3): 1 | SPOT peptide array binding signal intensity (SpAbp1-D1): 3.5 | SPOT peptide array binding signal intensity (SpBbc1): 2 | SPOT peptide array binding signal intensity (SpBzz1-D1): 111 | SPOT peptide array binding signal intensity (SpBzz1-D2): ≤ 0 | SPOT peptide array binding signal intensity (SpCyk3): 24 | SPOT peptide array binding signal intensity (SpHof1): 45 | SPOT peptide array binding signal intensity (SpHof1-2): 22.5 | SPOT peptide array binding signal intensity (SpHof1-3): 637 | SPOT peptide array binding signal intensity (SpHse1): 1630 | SPOT peptide array binding signal intensity (SpLsb1): ≤ 0 | SPOT peptide array binding signal intensity (SpLsb4): ≤ 0 | SPOT peptide array binding signal intensity (SpMyo1): 4.25 | SPOT peptide array binding signal intensity (SpNbp2): 160 | SPOT peptide array binding signal intensity (SpPex13): 1 | SPOT peptide array binding signal intensity (SpRvs167): ≤ 0 | SPOT peptide array binding signal intensity (SpSla1-D1-D2): 1 | SPOT peptide array binding signal intensity (SpSla1-D3): ≤ 0
